From PubChem BioAssay
A selection: hits, their analogues and other compounds. The true share with any hit is near 0.41%.
TRPV1 agonist – agonists of human vanilloid receptor 1 (TRPV1) | TRPV1-expressing cells, Fluo-8 calcium influx, agonist mode | 320,000 tested, 0.19% active | activation, % at 8.33 µM | Q8NER1 | AID 540275; in the data active = activation above about 80%; inconclusive = between about 30% and that limit; also: 0% is about no effect
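Cells expressing TRPV1 were dye-loaded with Fluo-8 and read kinetically: 10 s baseline, 3 min after compound (agonist portion), then 2 min after EC20 capsaicin (allosteric enhancer portion). Calcium-bound dye fluorescence at 480/520 nm.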
AT treatment – potential ataxia-telangiectasia treatments restoring KAP-1 phosphorylation | F2112 A-T fibroblasts, KAP-1 phosphorylation AlphaLISA; neocarzinostatin DNA damage 30 min before lysis | Potency, µM (top dose mostly 57.5 µM), for the others: top-dose activation, hits mostly activators | 320,000 tested, 0.19% active | AID 485349; active = well fitted activation curve with a large enough effect; inconclusive = small, poorly fitted or top-dose-only effect; inactive = no such curve, though single readings can be large or run the other way; also: potency is read from the fitted curve at half-maximal effect; % of control where 0% means no effect; nearly all actives have a fitted effect of over 45% in size
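hTERT-immortalized A-T patient fibroblasts (F2112), 500 cells/well in OPTI-MEM, 1% FBS, got compounds for 60 min, then NCS for 30 min at 37C. Lysates were then assayed for phospho-KAP-1 by AlphaLISA (anti-pKAP1 donor, anti-KAP1 acceptor beads), 6 hr at 25C.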
TRPML1 inh – human mucolipin-1 channel inhibition; Q9GZU1; TRPML1-inducible cells, Ca2+ dye fluorescence, FDSS; hits give low values; inhibition of EC80 agonist-evoked calcium signal; activity change, negative = inhibition, % (concentration not given with the values); 390,000 tested, 0.02% active; in the data active = activity change below about -50%; inconclusive = between about -30% and that limit;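 also: stimulus is agonist 54-4 at its EC80 concentration; % is scaled to controls: 0 for no effect and ±100 for the full control effect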
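Calcium fluorescence in TRPML1-DL cells induced overnight with Tet: a 110 s read after compound pin addition, then a 110 s antagonist read after challenge with 54-4 at 4 uM final (EC80).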
TRPV1 potentiator – human TRPV1 potentiation; Q8NER1; TRPV1-expressing cells, Fluo-8 calcium influx, capsaicin EC20 potentiation; potentiation, % at 8.33 µM; 320,000 tested, 0.02% active; AID 540277; in the data active = potentiation above about 80%; inconclusive = between about 30% and that limit; also: 0% is about no effect
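Fluo-8 calcium influx in TRPV1-expressing cells, kinetic read (ex 480/em 520 nm). Compound added and read 3 min for agonist activity, followed by capsaicin at EC20 final and 2 min further read for enhancement.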
TRPML1 ag – human mucolipin-1 channel agonism | TRPML1-expressing cells, Ca2+ dye fluorescence, FDSS | AID 624414 | 410,000 tested, 0.12% active | activation, % (concentration not given with the values); in the data active = activation above about 50%; inconclusive = mostly about 30% to 49%; also: 0% is about no effect
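Calcium fluorescence on an FDSS kinetic reader gave the read-out. Tet-induced TRPML1-DL cells were plated overnight, dye-loaded (Ca8 with quencher, 45-90 min, room temperature, dark), then read 110 s after compound addition, and again 110 s after 4uM final 54-4 (EC80).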
The depositor's hits bear a star; ? = inconclusive; / = no result shown; [ ] = dose if it differs, or a comment.

SMILES	TRPV1 agonist	AT treatment	TRPML1 inh	TRPV1 potentiator	TRPML1 ag
COc1nc(NCCO)nc(Nc2ccccc2F)n1	-3.1	1.3%	24.9	110.2*	0.8
Cc1ccc(C(=O)Nc2ccc(SC(F)F)cc2)s1	85.8*	6.8%	-6.9	-13.3	2.2
Cc1ccc(C(=O)Nc2sc3c(c2C(=O)O)CCCC3)o1	2.5	-10.1%	-19.4	5.7	0.4
O=C(Cc1ccc(Cl)cc1)N1CCN(c2ccccc2)CC1	0.6	22.4µM*	-10.2	-13.5	0.0
Cc1cc(C)c2c(c1)-c1c(ssc1=S)C(C)(C)N2C(=O)CN1C(=O)c2ccccc2C1=O	-3.4	-7.3%	?	4.0	66.9*
Cc1cc(C)cc(C(=O)C[n+]2cccc(Br)c2)c1	/	/	/	/	-0.8
N#C/C(=C\c1ccc(N2CCCCC2)o1)C(=O)Nc1cccc(Br)c1	?	10.3%	?	4.0	118.8*
COc1cc2nc(N3CCN(C)CC3)nc(NC3CCN(Cc4ccccc4)CC3)c2cc1OC	/	/	/	/	-0.2
Cc1ccc(Nc2nc(C)nc3c2oc2ccccc23)cc1	88.2*	6.3%	0.9	-11.3	2.7
Cc1[nH]c2c(C)cccc2c1CC(=O)O	-16.0	-1.3%	-8.3	24.0	-0.1
CC(=O)Nc1ccc(Sc2ncccc2C(=O)Nc2ccc(OC(F)(F)F)cc2)cn1	-4.3	10.8%	-7.5	9.0	51.9*
COc1ccc(OC)c(/C=C2/Sc3ccccc3C2=O)c1	?	1.2%[11.5 µM]	-11.6	15.5	53.8*
Cc1ccc(C(=O)CC(=O)c2ccccc2)cc1	80.7*	10.8%	-7.5	-21.9	-0.2
CCN(CC)S(=O)(=O)c1ccc(/C=C/C(=O)Nc2cccc(F)c2)cc1	96.9*	1.3%	13.0	-11.0	1.6
CCOC(=O)N1C(=O)[C@@](c2ccc(Cl)cc2)(C(C)C)N1C(=O)OCC	27.8	20µM*	25.9	-9.6	-0.6
COc1ccccc1N1CCN(c2ncnc3c2c(-c2ccccc2)cn3-c2cccc(Cl)c2)CC1	/	/	14.3	/	19.7
Cc1ccc(C(=O)Cc2ccccc2)cc1	/	/	-15.4	/	2.2
CC(=O)Nc1ccc(Nc2ncnc3c2cnn3-c2ccc(C)cc2C)cc1	87.4*	5.5%	-9.7	-17.4	-0.6
COc1ccc(OC)c2c1C(=O)c1ccccc1C2=O	5.0	-5.7%	-12.8	13.0	11.0
CCOc1ccc(N(CC(=O)Nc2cc(C)ccc2C)S(=O)(=O)c2c(C)[nH]c(=O)[nH]c2=O)cc1	1.0	28.2µM*	-7.5	-2.0	-0.5
COc1ccc(-c2cc(C(F)(F)F)c(C#N)c(SCC(=O)O)n2)cc1OC	-4.4	8.91µM*	/	-8.8	/
O=C1C(NS(=O)(=O)c2ccc(Br)cc2)=C(N2CCCCC2)C(=O)c2ccccc21	9.7	-11.8%	-19.5	-2.7	76.4*
Cc1cccc2c1N(C(=O)CN1C(=O)c3ccccc3C1=O)C(C)(C)c1ssc(=S)c1-2	-5.6	-0.6%	-15.8	-11.0	0.8
CNc1ccc(C=O)cc1Cl	/	/	/	/	-0.6
O=C1c2ccccc2NC(c2cn[nH]c2-c2ccccc2)N1O (centres undefined)	0.6	-11.0%	-58.2*	19.2	2.4
SMILES	TRPV1 agonist	AT treatment	TRPML1 inh	TRPV1 potentiator	TRPML1 ag
Cc1ccc(C2CN=NC23CCc2ccccc2C3=O)cc1 (centres undefined)	?	-1.6%	-11.4	-15.0	-0.9
O=C(Cc1ccccc1)NCCCc1ccccc1	-0.4	1.1%	11.6	19.5	-0.6
Cc1cccc2c(N=O)c(O)[nH]c12	-2.1	3.16µM*	/	-9.2	/
COc1ccc(C(=O)c2sc3nc(C)cc(-c4cccs4)c3c2N)cc1OC	17.2	13.3%	-20.9	15.2	52.2*
COc1cccc(CCNC(=O)CCc2nnc(-c3cc(C)oc3C)o2)c1	2.6	1.1%	-9.0	100.7*	2.3
NS(=O)(=O)c1cccc(NC(=O)/C=C/c2cccs2)c1	93.9*	0.1%	-15.3	-6.9	-0.1
Cc1nc(NCCc2ccccc2)c2oc3ccccc3c2n1	81.6*	2.3%	16.5	-9.0	1.5
CCCn1nc(NC(=O)COC)c2cc3cc(C)ccc3nc21	-2.5	29.2%	/	?	/
CN(C)c1ccc(/C=C/c2cc(Cl)nc3ccccc23)cc1	/	/	/	/	-0.5
Cc1ccc2c(/C=C/c3ccc(N(C)C)cc3)ccnc2c1	/	/	/	/	16.9
Cc1ccc2c(c1)[nH]c1c(N3CCN(Cc4ccccc4)CC3)ncnc12	3.0	11.2%	5.9	-1.2	1.3
